Data as given in ChEMBL document CHEMBL3988442, “University of Dundee, Small-Polar-MMV Screening Library” (2021).
Out of some 48,000 compounds screened, about 13,000 (27%) showed an effect of 50% or more. The list shows a part of the results.

What follows are compounds tested on Wolbachia pipientis (assay: Anti-Wolbachia Cell-Based Screen). Settings: 5 µM.
Assay type: functional
Parameters: scale not given: in the data most compounds retested in dose-response had high values

Compared with `Cc1cc2cc(Nc3c(C#N)c(=O)n(C)c(=O)n3C)ccc2[nH]1`, `CN(C)c1cc2c(nn1)CCN(C(=O)c1cc3ccccc3[nH]c1=O)C2` is lower in “Percent Effect” value: 4.966% for the first, 4.124% for the second.

Going from `COc1ccc2c(c1)CC(NCc1cccc(OCC(N)=O)c1)CC2` (centres undefined) to `CNC(=O)COc1cccc(CNCc2c(C)noc2C)c1`, the “Percent Effect” value falls from 2.98% to -88.14%.

Going from `CNS(=O)(=O)CCn1cc(-c2cc3c(cc2OC)CCC3)nn1` to `COc1cc2c(cc1OC)CN(C(=O)NC(C)c1nncn1C)CC2` (centres undefined), the “Percent Effect” value rises from -24.83% to -16.43%.

First: COc1ccc(C)cc1-n1cnnc1C1CC(=O)N(C)C1 (centres undefined)
Second: COc1cc2c(cc1OC)C(=O)C(Sc1nncn1C)C2 (centres undefined)
The “Percent Effect” value of the first is lower: 6.21% for the first, 119.4% for the second.

Compared with `COc1cc2c(cc1OC)C(=O)C(Sc1nnnn1C)C2` (centres undefined), `COc1cc2c(cc1OC)C(=O)C(Sc1nnc(C)o1)C2` (centres undefined) is lower in “Percent Effect” value: 95.35% for the first, 89.14% for the second.

Compared with `Cc1nnc(SCC(=O)N2CCC3(CC2)c2ccccc2CC3O)o1` (centres undefined), `O=C(c1ccccc1-c1nnn[nH]1)N1CCOC(C(F)(F)F)C1` (centres undefined) is lower in “Percent Effect” value: -11.87% for the first, -13.17% for the second.

Going from `COc1cccc(Cc2nnc(SC3CCOC3=O)o2)c1` (centres undefined) to `CNC(=O)COc1cccc(CNC(=O)c2c(C)noc2C)c1`, the “Percent Effect” value rises from -7.418% to 3.18%.

Going from `O=C1CCC2(CCCO2)CCN1Cc1noc(C2CCCC2)n1` (centres undefined) to `CS(=O)(=O)N1CCCCC12CCN(c1nncs1)CC2`, the “Percent Effect” value falls from 15.53% to -20.36%.

Going from `O=C(NC1(c2nnn(Cc3ccncc3)n2)CCCC1)c1ccccc1` to `O=C(NCCNS(=O)(=O)c1ccc2c(c1)CCC2)c1ccccc1`, the “Percent Effect” value rises from -7.35% to 4.416%.

Compared with `CC(O)(CNc1ccccn1)c1ccccc1` (centres undefined), `CCOCC(=O)NCC(CC)(OC)c1ccccc1` (centres undefined) is lower in “Percent Effect” value: 12.1% for the first, 1.259% for the second.

Going from `O=C(Cc1ccccc1)NCCNS(=O)(=O)C1CCCCC1` to `O=C(NCCNS(=O)(=O)C1CCCCC1)c1ccccc1`, the “Percent Effect” value rises from 110.7% to 130.7%.

First: CCc1ccc2c(c1)C(CCNC(=O)Cc1cccc(F)c1)C(=O)N2 (centres undefined)
Second: O=C(Cc1cccc(F)c1)NCCNS(=O)(=O)C1CCCC1
The “Percent Effect” value of the first is lower: 1.678% for the first, 103.6% for the second.

Compared with `CCS(=O)(=O)NCCNC(=O)c1cnc(-c2ccccc2)nc1`, `O=C(Cc1ccc(F)cc1)NCCNS(=O)(=O)c1ccc(F)c(F)c1` is lower in “Percent Effect” value: 1.605% for the first, -6.551% for the second.

First: O=C(Cc1ccc(F)cc1)NCCNS(=O)(=O)C1CCCC1
Second: O=C(CCS(=O)(=O)C1CCCC1)NCCc1cccc(O)c1
The “Percent Effect” value of the first is higher: 108.3% for the first, 0.8082% for the second.

Going from `Cc1cccc(CCNC(=O)CCS(=O)(=O)C2CCCC2)c1` to `O=C(Cc1ccc(F)cc1)NCCc1ccoc1`, the “Percent Effect” value rises from 1.788% to 13.31%.

Compared with `CN(C)C(CNCc1nc(-c2ccsc2)no1)c1cccs1` (centres undefined), `COc1ccc(-c2noc(CNC(C)Cn3cccn3)n2)c(OC)c1` (centres undefined) is lower in “Percent Effect” value: 32.89% for the first, -1.941% for the second.

Compared with `CN(Cc1ccc(OC(F)F)cc1)C(=O)CS(=O)(=O)c1ccc(Cl)cc1`, `CC(C)C(c1cccnc1)N(C)C(=O)Cc1ccc(O)cc1` (centres undefined) is lower in “Percent Effect” value: -2.734% for the first, -17.69% for the second.

First: COc1ccc(C(C)Nc2ncc(C(N)=O)cc2Cl)cc1OC (centres undefined)
Second: COc1cccc(S(=O)(=O)NC(=O)c2c(C)noc2C(C)C)c1
The “Percent Effect” value of the first is higher: 2.755% for the first, -5.099% for the second.

First: CNC(=O)COc1cccc(CNC(=O)c2c(C)noc2C(C)C)c1
Second: COCc1cccc(CNC(=O)c2c(C)noc2C(C)C)c1
The “Percent Effect” value of the first is higher: 111.4% for the first, 76.98% for the second.

First: Cc1noc(C(C)C)c1C(=O)NCc1cccnc1
Second: Cc1noc(C(C)C)c1C(=O)NS(=O)(=O)c1cccnc1
The “Percent Effect” value of the first is higher: 107.3% for the first, -12.13% for the second.

First: Cc1noc(C)c1C(=O)N(C)C(C)c1cccnc1 (centres undefined)
Second: Cc1noc(C(C)C)c1C(=O)NCc1cccc(N(C)C)c1
The “Percent Effect” value of the first is higher: 4.505% for the first, -0.3759% for the second.

Going from `Cc1noc(C(C)C)c1C(=O)NCc1cccc(CN(C)C)c1` to `COc1cc(CNC(=O)c2c(C)noc2C(C)C)ccn1`, the “Percent Effect” value falls from 74.15% to 8.071%.

Going from `Cc1nc(-c2cnn(C)c2)sc1C(=O)NCc1cccc(CN(C)C)c1` to `C=C(C)COc1cccc(C(=O)N(CC)Cc2nccn2C)c1`, the “Percent Effect” value falls from 4.14% to 0.123%.

Going from `CNC(=O)CC1CCN(C(=O)Nc2ccc(-c3cc[nH]n3)cc2)CC1` to `O=C(NCc1cc[nH]n1)NCC(c1ccc(F)cc1)N1CCOCC1` (centres undefined), the “Percent Effect” value falls from 6.092% to 5.34%.

Going from `CC(CNC(=O)Nc1cn[nH]c1)N1CCCC1` (centres undefined) to `CC(CNC(=O)Nc1cn[nH]c1)N1CCOCC1` (centres undefined), the “Percent Effect” value falls from 127.7% to 3.391%.

Compared with `Cc1ccc(C(CNC(=O)NCc2cc[nH]n2)N2CCOCC2)o1` (centres undefined), `Cc1ccc(C(CNC(=O)Nc2cn[nH]c2)N2CCOCC2)o1` (centres undefined) is higher in “Percent Effect” value: -7.152% for the first, 59.24% for the second.

Going from `COc1ccc(C(CNC(=O)Nc2cn[nH]c2)N2CCOCC2)cc1` (centres undefined) to `O=C(NCC(c1ccc(F)cc1)N1CCOCC1)Nc1cn[nH]c1` (centres undefined), the “Percent Effect” value rises from -0.482% to 114.1%.

First: O=C(NCC(c1ccccc1)N1CCOCC1)Nc1cn[nH]c1 (centres undefined)
Second: CC(C)C(CNC(=O)Nc1cn[nH]c1)N1CCOCC1 (centres undefined)
The “Percent Effect” value of the first is higher: 127.8% for the first, 97.51% for the second.

Going from `CC(CNC(=O)Nc1cn[nH]c1)N1CCc2ccccc2C1` (centres undefined) to `CCC(CC)C(CNC(=O)Nc1ccc(C)cc1)N1CCOCC1` (centres undefined), the “Percent Effect” value rises from -5.86% to 4.516%.

Going from `CCn1c(CN(C)C)nnc1C1CCN(Cc2ccc(Cl)cc2F)CC1` to `Cc1ccc2c(c1)nc1n2[C@@H](CNC(=O)c2ccccn2)COC1`, the “Percent Effect” value rises from -5.252% to 6.729%.

Going from `Cc1noc(C)c1CC(=O)NCC(C(C)C)N1CCOCC1` (centres undefined) to `C=C(C)COc1ccccc1C(=O)N(C)C(C)c1c(C)n[nH]c1C` (centres undefined), the “Percent Effect” value falls from -3.487% to -35.55%.

Compared with `CN(CCCNC(=O)c1cccc(OCC(N)=O)c1)CC(F)(F)F`, `C=C(C)COc1cccc(C(=O)NCCCc2nnn[nH]2)c1` is higher in “Percent Effect” value: 0.5585% for the first, 109% for the second.

Going from `C=C(C)COc1ccccc1C(=O)NCCc1nncn1C` to `C=C(C)COc1ccccc1C(=O)NCCCc1nnn[nH]1`, the “Percent Effect” value rises from -0.8083% to 115.9%.

Going from `C=C(C)COc1cccc(C(=O)NC(C)c2nnn[nH]2)c1` (centres undefined) to `CCC(=O)c1ccc(OCC(=O)NC(C)c2nnn[nH]2)cc1` (centres undefined), the “Percent Effect” value falls from 104.4% to -5.336%.

`C=C(C)COc1cccc(C(=O)N(C)C(C)c2c(C)n[nH]c2C)c1` (centres undefined) was tested, and the “Percent Effect” value was -12.59%.
